# Hits are enriched below; roughly 19% of the tested compounds scored in any of these assays.
# TDP1 cell CPT – DT40-hTDP1 cell growth loss with CPT. chicken DT40 Tdp1-/-;hTDP1 cells + 20 nM CPT, ATP luminescence, 48 h. Potency, µM (top dose mostly 46.2 µM), without a hit: at the highest dose activity change, negative = growth inhibition, actives largely listed as inhibitors. 420,000 compounds, 12% hits. AID 686979; also: nearly all actives have a fitted effect of over 55% in size
#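 Chicken DT40 Tdp1-/- cells stably complemented with human TDP1 were seeded at 400 cells/well in medium containing 20 nM camptothecin, exposed to pin-transferred compounds, and grown at 37 °C for at least 48 hr. Viability was read as ATP luminescence.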
# DT40 TDP1 no CPT – qHTS for Inhibitors of human tyrosyl-DNA phosphodiesterase 1 (TDP1): qHTS in cells in absence of CPT | DT40 Tdp1-/- hTDP1 cells, no CPT, ATP luminescence, 48 h | Potency, µM (titrated, usually from 46.2 µM), inactives show top-dose activity change, negative = growth inhibition, most hits filed as inhibitors | 420,000 compounds, 15% hits; also: nearly all actives have a fitted effect of over 55% in size
#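 Cells were dispensed at 400 per well, compounds added by pin tool, plates incubated ≥48 hr at 37 °C, then CellTiter-Glo added for 30 min at room temperature before luminescence reading. Line: DT40 Tdp1-/- complemented with hTDP1; camptothecin omitted.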
# TDP1 block – TDP1 (human) enzyme inhibition; Q9NUW8; recombinant TDP1, AlphaScreen DNA substrate cleavage; Potency, µM (top dose mostly 130 µM), without a hit: at the highest dose activity change, negative = inhibition, hits mostly inhibitors; 350,000 compounds, 0.28% hits; also: nearly all actives have a fitted effect of over 40% in size
#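 Here, a 5' biotin and 3' phosphotyrosine-FITC DNA oligonucleotide reports Tdp1 activity: intact substrate bridges AlphaScreen beads, while cleavage leaves a 3' phosphate and drops signal. All incubations at room temperature.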
# VP16 counter – inhibits Gal4-VP16 luciferase reporter, ROR gamma counter-screen; Drosophila S2 Gal4-VP16 UAS-luciferase, luminescence, 20 h; Potency, µM (highest dose often 53.6 µM), without a hit: top-dose activity, negative = inhibition, usual class: inhibitors; 310,000 compounds, 3.5% hits; AID 2546;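 also: Gal4-VP16 expression switched on by copper sulfate through the metallothionein promoter; nearly all actives have a fitted effect of over 50% in size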
# RORgamma inh – inhibitors of mouse ROR gamma transcriptional activity | 310,000 compounds, 5.4% hits | Drosophila S2 Gal4-RORgamma UAS-luciferase reporter, 20 h | Potency, µM (top dose mostly 53.6 µM), for the others: top-dose activity change, negative = inhibition, actives largely listed as inhibitors | P51450; also: nearly all actives have a fitted effect of over 60% in size
# Target sequence (P51450 whole entry, looked up, the tested form may be a part): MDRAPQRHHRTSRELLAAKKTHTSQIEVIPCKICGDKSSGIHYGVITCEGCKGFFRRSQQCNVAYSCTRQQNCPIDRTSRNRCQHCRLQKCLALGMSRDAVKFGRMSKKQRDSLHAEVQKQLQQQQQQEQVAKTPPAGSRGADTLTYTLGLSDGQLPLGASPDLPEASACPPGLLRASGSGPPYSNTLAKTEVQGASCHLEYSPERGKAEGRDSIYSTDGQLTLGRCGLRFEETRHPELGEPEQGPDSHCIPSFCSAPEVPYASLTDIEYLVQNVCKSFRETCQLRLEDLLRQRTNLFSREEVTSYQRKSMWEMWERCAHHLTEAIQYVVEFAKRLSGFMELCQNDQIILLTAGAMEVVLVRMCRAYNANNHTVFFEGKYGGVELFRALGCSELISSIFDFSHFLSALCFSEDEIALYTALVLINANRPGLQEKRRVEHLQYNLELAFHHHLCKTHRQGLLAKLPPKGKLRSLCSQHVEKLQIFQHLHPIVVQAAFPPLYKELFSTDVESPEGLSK
#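 Compounds are pin-transferred onto Drosophila Schneider cells expressing a copper-inducible Gal4–ROR gamma transactivation domain fusion. After 1 hr, copper sulfate is added to 700 uM final; luciferase is read 20 hr later.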
# An asterisk follows results filed as active; ? = inconclusive; . = not tested or not shown; [ ] = remark or other dose. Calls follow the shape of the dose curve; as a rule, active = well fitted curve in the direction sought with a large enough effect; inconclusive = small, poorly fitted or top-dose-only effect, or another doubt; inactive = no such curve, though single readings can be large; an effect the other way counts as inactive or inconclusive. % is scaled to controls: 0 for no effect and ±100 for the full control effect; potency is read from the fitted curve at half-maximal effect.
SMILES,TDP1 cell CPT,DT40 TDP1 no CPT,TDP1 block,VP16 counter,RORgamma inh
CCOc1cc(N2CCOCC2)c(OCC)cc1NC(=O)Cn1[nH]c(=O)c2ccccc2c1=O,-17%,?,-1%,-3%,1%
CN(C)CCNC(=O)C1Cc2c(-c3ccccc3Oc3ccccc3)ccnc2O1 (stereo not given),29µM*,18µM*,.,.,.
CC(c1ccccc1C(=O)O)c1cc(F)cc2ccccc12 (stereo not given),-4%,?,.,.,.
CCCCCCc1cc2cc(-c3nnc(-c4cc(OC)c(OC)c(OC)c4)o3)c(=O)oc2cc1O,?,23µM*,5%,9%,43%
O=S(=O)(c1ccc2nc(-c3ccccc3)[nH]c2c1)N1CCN(c2cccc(Cl)c2)CC1,2%,?,3%,-8%,-8%
CCn1c(SCc2ccc(Cl)c(Cl)c2)nnc1C(C)NC(=O)c1ccc(OC)cc1 (stereo not given),16µM*,16µM*,0%,-2%,-16%[10 µM]
CCOC(=O)c1sc(NC(=O)c2ccc(Br)o2)cc1C,?,16µM*,0%,-8%,?
Cc1cccc(C)c1NC(=O)NN(C(=O)c1ccccc1)C(C)(C)C,-26%,-10%,1%,-11%,3%
O=C(Nc1cccc(Cl)c1)c1cc(-c2ccc3c(c2)OCO3)on1,-29%,?,1%,.,.
COC(=O)c1ccc(-n2cc(-c3ccc(OC)cc3)[nH]c2=S)cc1,-2%,0%,3%,?,3.2µM*
O=C(NNC(=O)c1ccccc1Br)c1ccc2nc[nH]c2c1,3%,2%,11µM*,-14%,-15%
COC(=O)C1=C(CSc2nc3c(cc2C#N)CN(C)CC3)OC(N)=C(C#N)C1c1ccc(F)cc1 (stereo not given),-24%,-25%,0%,-15%,10%
CN1C(=O)C(O)(C2COC(C)(C)CC2=O)c2cc(Br)ccc21 (stereo not given),5.8µM*,4.6µM*,9%,2%,-7%
COc1ccccc1Cc1c(C2CCCCC2)nc2ccc(Br)cn12,8.2µM*,6.5µM*,.,.,.
COc1ccc(-c2nnn(CC(=O)c3ccc4c(c3)OCCO4)n2)cc1OC,-25%,-17%,1%,0%,?
CCCCCN(C(=O)CCC(=O)OCc1cc(C)ccc1C)c1c(N)n(CCCC)c(=O)[nH]c1=O,23µM*,26µM*,-6%,.,.
CSc1ncnc2c1ncn2CCCNC1CCN(Cc2ccccc2)CC1,?,23µM*,.,.,.
CC(C)(C)n1nnnc1C(c1cccs1)N1CCN(c2ccccc2)CC1 (stereo not given),-10%,?,1%,11%,4%
Cc1ccc(NC(=O)c2cc(C)n(-c3ccccc3)c2C)cc1,?,?,8%,6.3µM*,4.5µM*
CCOc1ccc(NC(=S)NCc2ccc3[nH]c(C)cc3c2)cc1,-21%,-27%,9%,10µM*,2.5µM*
CC(=O)Nc1ccc(NC(=S)Nc2ccccc2)cc1,4%,-1%,1%,-12%,-26%
C[C@@]1(C2CCCC2)Cc2cc(OCC(=O)O)c(Cl)c(Cl)c2C1=O,-12%,-8%,-4%[56.1 µM],.,.
CSc1nc(-c2ccc(Cl)cc2)c(C#N)c(=O)n1C,-1%,-15%,-3%,-4%,-8%
N#Cc1cccc(-c2nc3cnc(Nc4ccccc4)nc3n(C[C@H]3CCCO3)c2=O)c1,9%,-5%,.,-1%,-17%
CCN(CC)CC(O)Cn1c(-c2ccccc2Cl)nc2ccccc21 (stereo not given),-11%,9%,0%,-4%,0%
Cc1cccc(NS(=O)(=O)c2ccc3c(c2)OCCO3)c1,-24%,-20%,1%,3%,2%
c1ccc(OCCN2CCNCC2)cc1,-10%,-5%,.,.,.

# Bioassay records from PubChem.
